For assay [1], the target named is Glutathione peroxidase 1 (Homo sapiens) (UniProt P07203). Nature of the assay: Primary qHTS Assay for Inhibitors of Recombinant Selenoprotein Glutathione Peroxidase 1 (GPX1) (AID 1845191). Further: nearly all actives have a fitted effect of over 65% in size. An outline of the steps: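 GR-coupled readout: NADPH consumption tracked by fluorescence, ex 340/em 450 nm, at t=0 and after 15 min at RT. Final mix 10 nM GPX1, 1 mM GSH, 0.5 mM CHP, 0.5 mM NADPH, 100 nM GR, 0.01% BSA, following 30 min enzyme–compound preincubation.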
(In general: qHTS replaces the single test concentration by a dilution series.)

The target in assay [2] is Phospholipid hydroperoxide glutathione peroxidase GPX4 (Homo sapiens) (UniProt P36969). Put plainly: Primary qHTS Assay for Inhibitors of Recombinant Selenoprotein Glutathione Peroxidase 4 (GPX4) (AID 1845192). Further: nearly all actives have a fitted effect of over 65% in size. An outline of the steps: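 Steps: GPX4 plus compound, 30 min RT; add GR/GSH/NADPH master mix; start with cumene hydroperoxide; read 340/450 nm fluorescence at 0 and 15 min. Finals were 200 nM GPX4, 1 mM GSH, 0.5 mM CHP, 0.5 mM NADPH, 100 nM GR.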

Assay [3] in a line: Quantitative High-Throughput drug screen in 47 multiple myeloma cell lines against the NCATS MIPE library collection: FR4_PLB cell viability assay (AID 1918924; further: nearly all actives have a fitted effect of over 35% in size). The procedure, abridged:
(§1)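 We plated 500 myeloma cells per well, pinned in MIPE 4.0 compounds, and incubated for 48 hours at 37C. ATP was then quantified with CellTiter-Glo, with DMSO and media-only wells defining 100% and 0%.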

Assay [4] in a line: Quantitative High-Throughput drug screen in 47 multiple myeloma cell lines against the NCATS MIPE library collection: EJM_DSMZ cell viability assay (AID 1918926; further: nearly all actives have a fitted effect of over 30% in size). The procedure, abridged: (§2)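 Steps: seed 500 cells per well; pin-transfer MIPE 4.0 library; incubate 48 h at 37C, 5% CO2, humidified; add CellTiter-Glo, 5 min room temperature; read luminescence.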
Assay [5] in a line: Quantitative High-Throughput drug screen in 47 multiple myeloma cell lines against the NCATS MIPE library collection: ARP1_JJKsccF8 cell viability assay (AID 1918928; further: nearly all actives have a fitted effect of over 40% in size). The procedure, abridged: (§3)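 500 cells/well; MIPE 4.0 library pinned in; 48 h, 37 °C, 5% CO2; CellTiter-Glo ATP luminescence. Controls: DMSO = 100% viability, medium only = 0%.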
Assay [6] can be described thus: Quantitative High-Throughput drug screen in 47 multiple myeloma cell lines against the NCATS MIPE library collection: Karpas620_DSMZ cell viability assay (AID 1918959). Further: nearly all actives have a fitted effect of over 30% in size. An outline of the steps: as §1
Assay [7] in a line: Quantitative High-Throughput drug screen in 47 multiple myeloma cell lines against the NCATS MIPE library collection: KHM11_PLB cell viability assay (AID 1918962). Further: nearly all actives have a fitted effect of over 35% in size. An outline of the steps:
as §1

The nature of assay [8]: Quantitative High-Throughput drug screen in 47 multiple myeloma cell lines against the NCATS MIPE library collection: JIM3_ECACC cell viability assay (AID 1918963; further: nearly all actives have a fitted effect of over 35% in size). The procedure, abridged:
as §1

Assay [9] in a line: Quantitative High-Throughput drug screen in 47 multiple myeloma cell lines against the NCATS MIPE library collection: AMO1_DSMZ cell viability assay (AID 1918927; further: nearly all actives have a fitted effect of over 30% in size). The procedure, abridged:
as §2

The nature of assay [10]: Quantitative High-Throughput drug screen in 47 multiple myeloma cell lines against the NCATS MIPE library collection: ARD_JJKsccE7 cell viability assay (AID 1918929). The procedure, abridged:
as §2

The nature of assay [11]: Quantitative High-Throughput drug screen in 47 multiple myeloma cell lines against the NCATS MIPE library collection: KMM1_JCRB cell viability assay (AID 1918960). Further: nearly all actives have a fitted effect of over 30% in size. The procedure, abridged: as §3
A short description of assay [12]: Quantitative High-Throughput drug screen in 47 multiple myeloma cell lines against the NCATS MIPE library collection: Delta47_JCRB cell viability assay (AID 1918925; further: nearly all actives have a fitted effect of over 45% in size). The procedure, abridged:
as §2

Assay [13] is described as follows: Quantitative High-Throughput drug screen in 47 multiple myeloma cell lines against the NCATS MIPE library collection: Karpas417_ECACC cell viability assay (AID 1918961). The settings on record: Karpas417 myeloma viability, CellTiter-Glo ATP luminescence, 48 h; viability (% of DMSO): at 45.8 µM (top of the series) unless noted. The procedure, abridged: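 Viability readout: CellTiter-Glo luminescence following 5 min room-temperature incubation with reagent. Prior exposure: 48 h, 37C, humidified 5% CO2, 500 cells per well.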
(In general: In ATP-based viability assays light output follows the ATP content of the culture.)

Structures are written as SMILES. Records with an inconclusive call do not appear. The source holds several records for some structures; these can differ, active in one and inactive in another. Activity calls are given as the source filed them. The call rests on the fitted dose curve; in most records, active means well fitted curve in the direction sought with a large enough effect; inconclusive means small, poorly fitted or top-dose-only effect, or another doubt; inactive means no such curve, though single readings can be large; an effect the other way counts as inactive or inconclusive.
Potency means the concentration at half of the fitted maximal effect.

Phospholipid hydroperoxide glutathione peroxidase GPX4 (Homo sapiens), sequence (P36969 whole entry, looked up): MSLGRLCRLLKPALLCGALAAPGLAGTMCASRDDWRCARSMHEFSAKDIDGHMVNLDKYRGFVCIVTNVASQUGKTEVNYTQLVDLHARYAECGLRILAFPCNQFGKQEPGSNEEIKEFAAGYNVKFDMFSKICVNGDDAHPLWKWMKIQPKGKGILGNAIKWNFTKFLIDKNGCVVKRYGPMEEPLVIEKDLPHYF
Glutathione peroxidase 1 (Homo sapiens), sequence (P07203 whole entry, looked up): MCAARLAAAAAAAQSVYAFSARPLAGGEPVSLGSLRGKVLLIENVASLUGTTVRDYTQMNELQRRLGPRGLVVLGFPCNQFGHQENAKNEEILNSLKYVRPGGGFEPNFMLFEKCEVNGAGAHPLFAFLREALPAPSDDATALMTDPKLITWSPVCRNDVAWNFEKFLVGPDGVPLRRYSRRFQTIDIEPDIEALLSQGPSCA

For the compound `Cc1cc2c(C(C)C)c(O)c(O)c(C=O)c2c(O)c1-c1c(C)cc2c(C(C)C)c(O)c(O)c(C=O)c2c1O`, in [1], the Potency entry is “inactive”. Moreover, the Potency in assay [2] is 10.1 µM (active) and inactive; in assay [3] it was 10.5 µM (active); in [4], 20.9 µM (active); in [5] it was 10.5 µM (active); in assay [6], 8.33 µM (active); in assay [7], 10.5 µM (active). The Potency in assay [8] was 8.33 µM (active).
For `COc1ccc(COc2cc3oc(=O)c4cc(C(C)O)ccc4c3cc2OC)cc1` (centres undefined), the Potency result in [1] and in [2] was “inactive” in each case. The Potency was 13.2 µM (active) in assay [3]; 5.9 µM (active) in assay [9]; 3.72 µM (active) in assay [10]; 4.69 µM (active) in assay [6]; 4.69 µM (active) in assay [11]; 7.43 µM (active) in assay [7]. Moreover, the Potency in assay [8] was 16.6 µM (active).
As for `O=C(O)[C@@H](c1ccc(OCc2ccc3ccccc3n2)cc1)C1CCCC1`, the Potency result in [1], in assay [2], in [3], in assay [9], in assay [5] and in assay [10] was “inactive” each time. The Potency result in [6], in assay [7] and in assay [8] was “inactive” throughout.
For `CCn1c(-c2nonc2N)nc2cnc(Oc3cccc(NC(=O)c4ccc(OCCN5CCOCC5)cc4)c3)cc21`, the Potency result in assay [1] and in assay [2] was “inactive” in each case. Also, the Potency in assay [3] was 14.8 µM (active); in [9], 5.9 µM (active); in assay [5], 18.7 µM (active); in assay [10] it was 5.9 µM (active); in assay [11], 7.43 µM (active); in assay [8] it was 20.9 µM (active).
Take `CCN(CC)CCCC(C)Nc1nc(C)cc(Nc2ccc3nc(C)cc(N)c3c2)n1` (centres undefined): the Potency entry in [1], in [2], in assay [9] and in assay [8] was “inactive” each time. Besides, the Potency was 4.69 µM (active) in assay [12], 14.8 µM (active) in assay [10] and 7.43 µM (active) in assay [6].
On to `Cc1c(C)c2c(c(C)c1O)CCC(C)(COc1ccc(CC3SC(=O)NC3=O)cc1)O2` (centres undefined), for which the Potency entry in assay [1], in assay [2], in assay [3], in assay [4] and in assay [5] was “inactive” throughout.
On to `NC(=O)c1ccc(-c2nc(-c3ccc4c(c3)OCO4)c(-c3ccccn3)[nH]2)cc1`, for which the Potency entry in assay [1], in assay [2], in [10], in assay [6] and in assay [8] was “inactive” each time. Also, the Potency is 14.8 µM (active) in assay [3] and 1.66 µM (active) in assay [11].
As for `CS(=O)(=O)Oc1ccc2c(NC(N)=O)c(C(=O)c3ccc(Cl)cc3Cl)oc2c1`, the Potency entry in assay [1], in assay [2] and in assay [3] was “inactive” each time. Moreover, the Potency in [9] is 9.35 µM (active); in assay [10], 8.33 µM (active); in assay [6], 10.5 µM (active).
Take `CCCn1c(=O)c2[nH]c(C34CC5CC3C[C@@H](C5)C4)nc2n(CCC)c1=O`: the Potency result in [1], in assay [2], in assay [3], in assay [10], in assay [6] and in assay [8] was “inactive” in each case. The Potency in [4] is 16.6 µM (active); in assay [9], 0.0264 µM (active).
Turning to `CN[C@@H](C)C(=O)N[C@H]1CCCC[C@H]2CC[C@@H](C(=O)N[C@@H](c3ccccc3)c3cn(CCCCc4ccc(CCCCn5cc([C@@H](NC(=O)[C@@H]6CC[C@@H]7CCCC[C@H](NC(=O)[C@H](C)NC)C(=O)N76)c6ccccc6)nn5)cc4)nn3)N2C1=O`, the Potency entry in [1] and in assay [2] was “inactive” in each case. Further, the Potency is 3.72 µM (active) in assay [12], 5.26 µM (active) in assay [4], 14.8 µM (active) in [6] and 5.26 µM (active) in assay [7].
As to `CC(c1cc2ccccc2s1)N(O)C(N)=O` (centres undefined), the Potency entry in assay [1], in [2], in assay [3], in assay [4], in assay [9] and in assay [10] was “inactive” throughout. Also, the Potency result in [8] was “inactive”.
Consider `Fc1ccc(Cl)cc1-c1nc(Nc2ccncc2)c2nccnc2n1`, for which the Potency entry in assay [1], in assay [2], in [3], in assay [10], in assay [6] and in assay [13] was “inactive” throughout. Also, the values for the Potency in assay [4], in assay [9] and in assay [8] were 8.33 µM (active), 5.26 µM (active) and 13.2 µM (active), respectively.
For the compound `COc1ccc2nc(S(=O)Cc3ncc(C)c(OC)c3C)[nH]c2c1` (centres undefined), the Potency is 5.08 µM (active) and inactive in [1]; 11.4 µM (active) in assay [2]; 18.7 µM (active) in assay [4]. In addition, the Potency entry in assay [3], in assay [5] and in assay [8] was “inactive” throughout.
Turning to `Cc1ccc(-n2nc(C(C)(C)C)cc2NC(=O)Nc2ccc(OCCN3CCOCC3)c3ccccc23)cc1`, the Potency result in assay [1] and in assay [2] was “inactive” each time. The Potency in assay [12] is 2.64 µM (active); in assay [9], 18.7 µM (active); in assay [6] it was 16.6 µM (active); in assay [8], 18.7 µM (active).
For `Nc1nc2[nH]cc(CCc3ccc(C(=O)N[C@@H](CCC(=O)O)C(=O)O)cc3)c2c(=O)[nH]1`, the Potency result in assay [1], in [2], in [12], in assay [4] and in [6] was “inactive” in each case. The results for the Potency in [9], in assay [10] and in assay [8] were 0.526 µM (active), 0.469 µM (active) and 0.833 µM (active), respectively.
Turning to `Cc1ccc(NC(=O)c2cccc(C(C)(C)C#N)c2)cc1Nc1ccc2ncn(C)c(=O)c2c1`, the Potency entry in assay [1] and in assay [2] was “inactive” in each case. Further, the Potency in assay [9] is 5.9 µM (active); in [10] it was 0.332 µM (active); in assay [6], 1.18 µM (active); in assay [13] it was 0.187 µM (active); in assay [7], 0.166 µM (active); in [8], 11.8 µM (active).
Take `NC(=O)c1ccc(-c2nc(-c3ccc4c(c3)OCCO4)c(-c3ccccn3)[nH]2)cc1`: the Potency entry in assay [1], in assay [2], in assay [4] and in [8] was “inactive” throughout.
For the compound `CCC(C)(C)C(=O)O[C@H]1C[C@@H](C)C=C2C=C[C@H](C)[C@H](CC[C@@H]3C[C@@H](O)CC(=O)O3)[C@H]21`, the Potency result in assay [1], in assay [2] and in [4] was “inactive” in each case. For the same compound, the Potency was 18.7 µM (active) in [9]; 20.9 µM (active) in assay [5]; 16.6 µM (active) in assay [10]; 13.2 µM (active) in assay [7]; 14.8 µM (active) in [8].
